# Assay results: article PMC7862700, “An all-to-all approach to the identification of sequence-specific readers for epigenetic DNA modifications on cytosine”
# What was measured:
# Assay in all cases: DAPPL (digital affinity profiling via proximity ligation, sequencing); 10 mM Tris-HCl pH 7.5, 50 mM NaCl, 1 mM DTT, 4% glycerol, room temperature, 30 min; GST-TFs on glutathione beads, 16-mer random dsDNA library, 0.1% formaldehyde crosslink after washing; high values mean tight binding
# Settings in all cases: protein: recombinant; tags: N-terminal GST; dsDNA, one strand shown
# [1] = target: T1, ERF (Homo sapiens, UniProt P50548 1-548)
# T1 sequence: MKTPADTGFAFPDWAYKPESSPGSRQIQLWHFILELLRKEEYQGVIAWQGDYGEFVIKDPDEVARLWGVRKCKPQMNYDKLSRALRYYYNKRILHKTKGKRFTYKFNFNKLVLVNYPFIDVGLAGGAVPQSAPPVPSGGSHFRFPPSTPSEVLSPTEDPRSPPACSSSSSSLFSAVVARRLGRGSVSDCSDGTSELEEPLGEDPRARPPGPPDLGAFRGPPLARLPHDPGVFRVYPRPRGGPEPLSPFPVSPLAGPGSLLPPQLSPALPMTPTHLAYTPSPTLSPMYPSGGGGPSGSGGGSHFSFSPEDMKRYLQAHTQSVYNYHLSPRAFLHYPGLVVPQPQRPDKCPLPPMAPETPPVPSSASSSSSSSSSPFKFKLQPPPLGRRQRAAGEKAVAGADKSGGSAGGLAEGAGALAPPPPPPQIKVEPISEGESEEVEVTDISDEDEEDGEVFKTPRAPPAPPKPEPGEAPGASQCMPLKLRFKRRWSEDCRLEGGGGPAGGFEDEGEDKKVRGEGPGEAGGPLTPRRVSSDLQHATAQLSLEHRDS
# Procedure, shortened: (§1)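 Binding signal is defined as a hexamer's read frequency for one factor over its frequency for the tag-only sample. To obtain reads, GST-fused human transcription factors were expressed in yeast, captured on glutathione beads, barcoded with DNA and pooled with that sample. Pools met 200 nmole of a 16-mer random double-stranded DNA library in Tris/NaCl/DTT/glycerol buffer for 30 min at room temperature before washing, 0.1% formaldehyde crosslinking, proximity ligation (BsaI/T4 ligase, 1 h, 37 °C), PCR and Illumina NextSeq500 sequencing.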
# [2] = target: T2, ETV3L (Homo sapiens, UniProt Q6ZN32 1-361)
# T2 sequence: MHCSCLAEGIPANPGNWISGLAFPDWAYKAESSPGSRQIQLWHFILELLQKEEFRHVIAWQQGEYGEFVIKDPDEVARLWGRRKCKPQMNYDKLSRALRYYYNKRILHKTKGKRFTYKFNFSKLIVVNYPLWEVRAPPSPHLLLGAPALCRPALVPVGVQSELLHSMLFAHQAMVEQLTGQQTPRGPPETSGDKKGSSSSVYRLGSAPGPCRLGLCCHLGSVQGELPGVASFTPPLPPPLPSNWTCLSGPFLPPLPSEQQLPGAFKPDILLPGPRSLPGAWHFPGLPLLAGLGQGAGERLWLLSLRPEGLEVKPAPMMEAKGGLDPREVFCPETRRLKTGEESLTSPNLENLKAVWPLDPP
# Procedure, shortened: as §1
# [3] = target: T3, ETS2 (Homo sapiens, UniProt P15036 1-469)
# T3 sequence: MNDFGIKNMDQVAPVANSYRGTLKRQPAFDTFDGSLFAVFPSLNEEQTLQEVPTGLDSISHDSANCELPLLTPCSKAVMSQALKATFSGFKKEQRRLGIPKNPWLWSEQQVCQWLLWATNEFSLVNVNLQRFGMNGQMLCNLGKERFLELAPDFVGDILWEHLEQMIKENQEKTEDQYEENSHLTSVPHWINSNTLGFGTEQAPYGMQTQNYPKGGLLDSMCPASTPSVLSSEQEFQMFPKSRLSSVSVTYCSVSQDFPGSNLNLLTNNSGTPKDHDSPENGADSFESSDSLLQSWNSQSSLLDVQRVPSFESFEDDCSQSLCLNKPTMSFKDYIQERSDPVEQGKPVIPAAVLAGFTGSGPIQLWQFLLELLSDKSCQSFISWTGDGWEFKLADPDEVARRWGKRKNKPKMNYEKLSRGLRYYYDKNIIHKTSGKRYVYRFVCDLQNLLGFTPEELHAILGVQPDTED
# Procedure, shortened: as §1
# [4] = target: T4, SPDEF (Homo sapiens, UniProt O95238 1-335)
# T4 sequence: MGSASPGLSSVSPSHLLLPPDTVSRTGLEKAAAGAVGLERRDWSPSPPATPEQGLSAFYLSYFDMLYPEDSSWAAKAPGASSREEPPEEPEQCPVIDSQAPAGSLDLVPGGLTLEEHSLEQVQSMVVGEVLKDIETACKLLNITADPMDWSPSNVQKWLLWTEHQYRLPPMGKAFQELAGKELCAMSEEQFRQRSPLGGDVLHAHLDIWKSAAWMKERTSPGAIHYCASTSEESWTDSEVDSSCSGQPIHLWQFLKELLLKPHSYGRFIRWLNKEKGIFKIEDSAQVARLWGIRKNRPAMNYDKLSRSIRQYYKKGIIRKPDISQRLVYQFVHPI
# Procedure, shortened: as §1
# [5] = target: T5, ETV7 (Homo sapiens, UniProt Q9Y603 1-341)
# T5 sequence: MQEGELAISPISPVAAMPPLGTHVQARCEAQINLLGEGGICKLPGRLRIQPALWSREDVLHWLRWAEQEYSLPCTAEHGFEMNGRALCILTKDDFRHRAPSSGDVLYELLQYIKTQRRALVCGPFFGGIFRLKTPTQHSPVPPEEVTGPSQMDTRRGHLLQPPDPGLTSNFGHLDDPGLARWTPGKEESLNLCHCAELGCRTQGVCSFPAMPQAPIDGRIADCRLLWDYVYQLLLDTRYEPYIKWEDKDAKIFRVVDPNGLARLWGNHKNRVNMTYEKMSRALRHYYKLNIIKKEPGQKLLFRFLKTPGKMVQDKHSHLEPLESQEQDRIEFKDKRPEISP
# Procedure, shortened: as §1
# [6] = target: T6, ELF5 (Homo sapiens, UniProt Q9UKW6-2 1-255)
# T6 sequence: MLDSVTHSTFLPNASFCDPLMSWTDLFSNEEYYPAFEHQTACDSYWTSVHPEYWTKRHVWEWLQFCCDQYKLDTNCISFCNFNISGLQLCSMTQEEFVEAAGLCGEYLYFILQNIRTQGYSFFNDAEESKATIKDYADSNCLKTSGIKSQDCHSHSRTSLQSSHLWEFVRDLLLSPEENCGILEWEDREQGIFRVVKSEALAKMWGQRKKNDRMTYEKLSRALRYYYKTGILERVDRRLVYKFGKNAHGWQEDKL
# Procedure, shortened: as §1
# [7] = target: T7, ETV3 (Homo sapiens, UniProt P41162-2 1-143)
# T7 sequence: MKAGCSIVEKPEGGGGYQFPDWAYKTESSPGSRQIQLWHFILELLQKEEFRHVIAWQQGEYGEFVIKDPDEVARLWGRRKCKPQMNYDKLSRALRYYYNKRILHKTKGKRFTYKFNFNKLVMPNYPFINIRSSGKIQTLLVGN
# Procedure, shortened: as §1
# [8] = target: ETV6 (Homo sapiens, UniProt P41212 1-452)
# Chain of ETV6 (P41212 whole entry): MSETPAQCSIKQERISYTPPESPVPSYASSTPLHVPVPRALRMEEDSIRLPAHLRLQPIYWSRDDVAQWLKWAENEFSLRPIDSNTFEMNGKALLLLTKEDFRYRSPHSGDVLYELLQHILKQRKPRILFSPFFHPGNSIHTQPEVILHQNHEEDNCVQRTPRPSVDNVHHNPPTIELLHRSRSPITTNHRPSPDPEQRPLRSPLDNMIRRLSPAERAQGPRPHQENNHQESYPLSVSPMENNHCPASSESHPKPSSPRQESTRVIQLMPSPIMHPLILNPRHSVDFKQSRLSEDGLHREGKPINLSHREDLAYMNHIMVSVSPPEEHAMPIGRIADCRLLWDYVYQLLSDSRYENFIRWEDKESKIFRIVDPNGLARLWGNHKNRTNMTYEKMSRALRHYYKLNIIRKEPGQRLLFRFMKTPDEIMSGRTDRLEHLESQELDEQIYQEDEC
# Procedure, shortened: as §1
Sequence,binding signal [1],binding signal [2],binding signal [3],binding signal [4],binding signal [5],binding signal [6],binding signal [7],binding signal [8]
TTCCAC,"1.38 fold enrichment (6-mer frequency, TF over GST control)","1.54 fold enrichment (6-mer frequency, TF over GST control)","1.44 fold enrichment (6-mer frequency, TF over GST control)","1.36 fold enrichment (6-mer frequency, TF over GST control)","1.31 fold enrichment (6-mer frequency, TF over GST control)","1.51 fold enrichment (6-mer frequency, TF over GST control)","1.46 fold enrichment (6-mer frequency, TF over GST control)","1.47 fold enrichment (6-mer frequency, TF over GST control)"
TTCAGC,"1.14 fold enrichment (6-mer frequency, TF over GST control)","1.21 fold enrichment (6-mer frequency, TF over GST control)","1.27 fold enrichment (6-mer frequency, TF over GST control)","1.12 fold enrichment (6-mer frequency, TF over GST control)","1.27 fold enrichment (6-mer frequency, TF over GST control)","1.16 fold enrichment (6-mer frequency, TF over GST control)","1.32 fold enrichment (6-mer frequency, TF over GST control)","1.2 fold enrichment (6-mer frequency, TF over GST control)"
TATCTT,"1.32 fold enrichment (6-mer frequency, TF over GST control)","1.41 fold enrichment (6-mer frequency, TF over GST control)","1.29 fold enrichment (6-mer frequency, TF over GST control)","1.32 fold enrichment (6-mer frequency, TF over GST control)","1.22 fold enrichment (6-mer frequency, TF over GST control)","1.4 fold enrichment (6-mer frequency, TF over GST control)","1.25 fold enrichment (6-mer frequency, TF over GST control)","1.18 fold enrichment (6-mer frequency, TF over GST control)"
AAATAT,"1.25 fold enrichment (6-mer frequency, TF over GST control)","1.32 fold enrichment (6-mer frequency, TF over GST control)","1.37 fold enrichment (6-mer frequency, TF over GST control)","1.35 fold enrichment (6-mer frequency, TF over GST control)","1.4 fold enrichment (6-mer frequency, TF over GST control)","1.41 fold enrichment (6-mer frequency, TF over GST control)","1.29 fold enrichment (6-mer frequency, TF over GST control)","1.43 fold enrichment (6-mer frequency, TF over GST control)"
TTTTAA,"1.37 fold enrichment (6-mer frequency, TF over GST control)","1.28 fold enrichment (6-mer frequency, TF over GST control)","1.28 fold enrichment (6-mer frequency, TF over GST control)","1.21 fold enrichment (6-mer frequency, TF over GST control)","1.32 fold enrichment (6-mer frequency, TF over GST control)","1.17 fold enrichment (6-mer frequency, TF over GST control)","1.23 fold enrichment (6-mer frequency, TF over GST control)","1.27 fold enrichment (6-mer frequency, TF over GST control)"
GTTGCT,"1.27 fold enrichment (6-mer frequency, TF over GST control)","1.26 fold enrichment (6-mer frequency, TF over GST control)","1.22 fold enrichment (6-mer frequency, TF over GST control)","1.27 fold enrichment (6-mer frequency, TF over GST control)","1.38 fold enrichment (6-mer frequency, TF over GST control)","1.27 fold enrichment (6-mer frequency, TF over GST control)","1.51 fold enrichment (6-mer frequency, TF over GST control)","1.29 fold enrichment (6-mer frequency, TF over GST control)"
GCTATT,"1.37 fold enrichment (6-mer frequency, TF over GST control)","1.34 fold enrichment (6-mer frequency, TF over GST control)","1.25 fold enrichment (6-mer frequency, TF over GST control)","1.2 fold enrichment (6-mer frequency, TF over GST control)","1.34 fold enrichment (6-mer frequency, TF over GST control)","1.33 fold enrichment (6-mer frequency, TF over GST control)","1.25 fold enrichment (6-mer frequency, TF over GST control)","1.35 fold enrichment (6-mer frequency, TF over GST control)"
CCTCCC,"1.59 fold enrichment (6-mer frequency, TF over GST control)","1.49 fold enrichment (6-mer frequency, TF over GST control)","1.58 fold enrichment (6-mer frequency, TF over GST control)","1.38 fold enrichment (6-mer frequency, TF over GST control)","1.44 fold enrichment (6-mer frequency, TF over GST control)","1.49 fold enrichment (6-mer frequency, TF over GST control)","1.43 fold enrichment (6-mer frequency, TF over GST control)","1.44 fold enrichment (6-mer frequency, TF over GST control)"
ATTCGC,"1.24 fold enrichment (6-mer frequency, TF over GST control)","1.23 fold enrichment (6-mer frequency, TF over GST control)","1.15 fold enrichment (6-mer frequency, TF over GST control)","1.26 fold enrichment (6-mer frequency, TF over GST control)","1.12 fold enrichment (6-mer frequency, TF over GST control)","1.18 fold enrichment (6-mer frequency, TF over GST control)","1.23 fold enrichment (6-mer frequency, TF over GST control)","1.25 fold enrichment (6-mer frequency, TF over GST control)"
AGCTAC,"1.25 fold enrichment (6-mer frequency, TF over GST control)","1.14 fold enrichment (6-mer frequency, TF over GST control)","1.09 fold enrichment (6-mer frequency, TF over GST control)","1.02 fold enrichment (6-mer frequency, TF over GST control)","1.31 fold enrichment (6-mer frequency, TF over GST control)","1.18 fold enrichment (6-mer frequency, TF over GST control)","1.17 fold enrichment (6-mer frequency, TF over GST control)","1.22 fold enrichment (6-mer frequency, TF over GST control)"
CTTCAT,"1.35 fold enrichment (6-mer frequency, TF over GST control)","1.52 fold enrichment (6-mer frequency, TF over GST control)","1.43 fold enrichment (6-mer frequency, TF over GST control)","1.43 fold enrichment (6-mer frequency, TF over GST control)","1.46 fold enrichment (6-mer frequency, TF over GST control)","1.44 fold enrichment (6-mer frequency, TF over GST control)","1.46 fold enrichment (6-mer frequency, TF over GST control)","1.33 fold enrichment (6-mer frequency, TF over GST control)"
TTTGTA,"1.63 fold enrichment (6-mer frequency, TF over GST control)","1.69 fold enrichment (6-mer frequency, TF over GST control)","1.52 fold enrichment (6-mer frequency, TF over GST control)","1.6 fold enrichment (6-mer frequency, TF over GST control)","1.53 fold enrichment (6-mer frequency, TF over GST control)","1.46 fold enrichment (6-mer frequency, TF over GST control)","1.63 fold enrichment (6-mer frequency, TF over GST control)","1.54 fold enrichment (6-mer frequency, TF over GST control)"
